Test results as given in PubChem BioAssay (NCATS).
Results filed as inconclusive are left out. Unmarked numbers belong to inactive results. Calls come from the whole dose curve; as a rule, active = well fitted cell-killing curve with a large enough effect; inconclusive = small, poorly fitted or top-dose-only effect; inactive = flat fitted curve, though single readings scatter.

Test: Cell Viability - LYMP2-009 (AID 968);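 note: cells exposed to compound for 24 h at 37 °C; 0% = DMSO alone and the full-kill end = tetraoctylammonium bromide at 92 µM; nearly all actives have a fitted effect of over 55% in size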
Settings: LYMP2-009 lymphoblastoid cell viability; series mostly up to 92.2 µM; activity change, negative = viability loss: at the top concentration
From the text: NIH Chemical Genomics Center [NCGC]
NIH Molecular Libraries Screening Centers Network [MLSCN]
National Institutes of Environmental Health Sciences [NIEHS]
National Toxicology Program [NTP]
We have developed a 1536-well cell-based assay for quantitative high throughput screening (qHTS) against a number of cell lines to determine in vitro cytotoxicity of small molecules. This particular assay uses a human lymphoblastoid cell line (LYMP2-009) purchased from Coriell Institute for Medical Research.
NCGC Assay Protocol Summary:
The CellTiter-Glo luminescent cell viability assay (Promega) is a homogeneous method to measure the number of viable cells in culture. The end point readout of this assay is based on quantitation of intracellular ATP, an indicator of metabolic activity, using the luciferase reaction. Luciferase catalyzes the oxidation of beetle Luciferin to oxyluciferin and light in the presence of ATP. The luminescent signal is proportional to amount of ATP present.
Using the CellTiter-Glo luminescent cell viability assay, the amount of cellular ATP was measured in the lymphoblastoid cell line with complete culture medium following compound treatment for 24 hours. The assay was performed in opaque white Kalypsys 1536-well plates. In the screen, tetraoctylammonium bromide was used as positive control. Library compounds were measured for their ability to cause acute toxicity in the cell line, as reflected by a decrease in intracellular ATP levels, in a concentration-dependent manner. […] AC50 values were determined from concentration-response data modeled with the standard Hill equation.
qHTS protocol for CellTiter Glo lymphoblastoid cellular assay
[Step] [Parameter] [Value] [Description]
1. Reagent; 5 uL; 2500 lymphoblastoid cells/well
2. Time; 5 hr; 37 C incubation
4. Controls; 23 nL; Tetraoctylammonium bromide 6.4pM to 92 uM
5. Time; 24 hr; 37 C incubation
6. Reagent; 5 uL; CellTiter Glo reagent
7. Time; 30 min; Room Temperature
8. Detection; Luminescence; Viewlux plate reader
Keywords: cell viability, cytotoxicity, lymphoblastoid cell line, luminescence, NTPHTS, NTPHTS_NCGC, NIEHS, DSSTox, MLSMR, MLSCN, NIH Roadmap, qHTS, NCGC

Compared with `O=C(O)c1cc(Cl)cc(Cl)c1`, `O=C(O)c1ccc(Cl)c(Cl)c1` is higher in “activity change, negative = viability loss” value: -6.1% for the first, -1.01% for the second.

Going from `Cc1cccc([N+](=O)[O-])c1C(=O)O` to `O=C(O)c1cccc([N+](=O)[O-])c1`, the “activity change, negative = viability loss” value falls from -8.3% to -18.8%.

Compared with `Nc1cccc(C(F)(F)F)c1`, `Nc1cccc(N)c1` is higher in “activity change, negative = viability loss” value: -5.25% for the first, 1.8% for the second.

Compared with `Cc1ccc(Br)cc1`, `Cc1ccc(C#N)cc1` is lower in “activity change, negative = viability loss” value: 0.35% for the first, -3.25% for the second.

First: N#CC1(O)CCCCC1
Second: C1CCC2OC2C1 (stereo not given)
The “activity change, negative = viability loss” value of the first is lower: -8.77% for the first, -1.43% for the second.

Compared with `C=C(C)C1CC=C(C)C(OC(C)=O)C1` (stereo not given), `CCC(=O)/C=C/C1C(C)=CCCC1(C)C` (stereo not given) is lower in “activity change, negative = viability loss” value: -5.53% for the first, -23.1% for the second.

Going from `Nc1ccccc1S(=O)(=O)O` to `CCc1ccccc1O`, the “activity change, negative = viability loss” value rises from -9.42% to -0.595%.

First: ICCc1ccccc1
Second: CCc1ccccc1
The “activity change, negative = viability loss” value of the first is lower: -20% for the first, -7.81% for the second.

First: CCC(C)(C)C
Second: CC(C)(O)C(=O)O
The “activity change, negative = viability loss” value of the first is higher: -2.34% for the first, -14.8% for the second.

First: Cc1cccc2ccccc12
Second: Cc1cccc2cccnc12
The “activity change, negative = viability loss” value of the first is lower: -4.44% for the first, -2.79% for the second.

Compared with `CCCCCCCN`, `CCCCCNCCCCC` is lower in “activity change, negative = viability loss” value: -2.56% for the first, -5.94% for the second.

First: C=C(C)C(=O)OCC(C)O (stereo not given)
Second: C=C(C)C(=O)OCCCCCC
The “activity change, negative = viability loss” value of the first is higher: -3.48% for the first, -8.42% for the second.

First: CC(=O)CC(C)C
Second: CC(=O)c1ccccn1
The “activity change, negative = viability loss” value of the first is lower: -2% for the first, 0.649% for the second.

Compared with `CNc1ccccc1`, `c1ccc2[nH]cnc2c1` is lower in “activity change, negative = viability loss” value: 2.73% for the first, -4.63% for the second.

Going from `c1ccsc1` to `Nc1nc2ccccc2[nH]1`, the “activity change, negative = viability loss” value falls from -5.51% to -18.5%.

Going from `O=C(Cl)c1ccccc1[N+](=O)[O-]` to `O=[N+]([O-])c1cc(C(F)(F)F)ccc1Cl`, the “activity change, negative = viability loss” value falls from -0.884% to -5.01%.

First: CC(=C/C=C/C(C)=C/C=C/C=C(C)/C=C/C=C(C)/C=C/C(=O)O)/C=C/C(=O)O
Second: Cc1cc(C2(c3cc(C)c(O)cc3C)OS(=O)(=O)c3ccccc32)c(C)cc1O
The “activity change, negative = viability loss” value of the first is higher: -6.6% for the first, -20.8% for the second.

Going from `COCCOC(=O)c1ccccc1C(=O)OCCOC` to `c1ccc2c(c1)ccc1ncccc12`, the “activity change, negative = viability loss” value falls from -4.74% to -5%.

First: CSCCC=O
Second: OCCO
The “activity change, negative = viability loss” value of the first is lower: -12.4% for the first, -7.88% for the second.

First: O=C1CCC(=O)O1
Second: C=CCn1c(=O)n(CC=C)c(=O)n(CC=C)c1=O
The “activity change, negative = viability loss” value of the first is higher: 0.124% for the first, -3.23% for the second.
